GRIN3A LBD mod: modulators (binders) of human NR3A ligand-binding domain; Tm shift relative to glycine control, % at 25 µM; actives 2.5% (n = 340,000); NR3A LBD differential scanning fluorimetry, Tm shift; 0% = protein alone, 100% = glycine-bound protein; AID 1259313;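 active means melting temperature shift of at least 10% of the positive control shift, at one fixed dose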
CR mimetic SO: lowers age-related superoxide in aged yeast cells | S. cerevisiae aged cells, superoxide DHE fluorescence; active compounds read low | superoxide response (% of plate mean), % at 10 µM | actives 0.18% (n = 330,000) | AID 2690;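 active means superoxide response under a set limit, about three screen SD below normal, cut at about 65% in these data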;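 further: yeast aged for seven days with compound at 30 °C before DHE staining; 100% = average MFI of all compound-treated wells on the plate with controls excluded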
UBC13 inh: blocks human UBC13 polyubiquitin chain formation; P61088; TR-FRET; inhibition, % at 20 µM; actives 0.47% (n = 330,000); AID 485273; in the data active means inhibition above about 45%, passing the limit was not always enough; inconclusive means no clear call, values can overlap the other calls
Target sequence (P61088 whole entry, looked up): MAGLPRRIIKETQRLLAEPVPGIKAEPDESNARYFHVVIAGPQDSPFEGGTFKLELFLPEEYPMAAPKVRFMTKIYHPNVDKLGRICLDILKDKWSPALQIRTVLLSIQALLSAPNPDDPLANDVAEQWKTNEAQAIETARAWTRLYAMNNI
NALP1 yeast inh: blocks the NALP1 inflammasome reconstituted in yeast; S. cerevisiae NALP1/ASC/caspase-1 growth, X-gal OD620, 72 h; inhibition, % at 10 µM; AID 2071; actives 0.61% (n = 280,000); in the data active means inhibition mostly above about 24%, no sharp cut-off; inactive means mostly below about 32%
dFosB act: activators of mouse delta FosB homodimer | activation, % at 25 µM | actives 0.99% (n = 340,000) | P13346 | purified delta FosB, TAMRA-CDK5 oligo fluorescence polarization; percent of positive-control signal above neutral wells;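 active means mean activation above about 17%, with every replicate also reaching it, limit read from the data, passing the limit was not always enough; inconclusive means only one of the two conditions met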
Target sequence (P13346 whole entry, looked up): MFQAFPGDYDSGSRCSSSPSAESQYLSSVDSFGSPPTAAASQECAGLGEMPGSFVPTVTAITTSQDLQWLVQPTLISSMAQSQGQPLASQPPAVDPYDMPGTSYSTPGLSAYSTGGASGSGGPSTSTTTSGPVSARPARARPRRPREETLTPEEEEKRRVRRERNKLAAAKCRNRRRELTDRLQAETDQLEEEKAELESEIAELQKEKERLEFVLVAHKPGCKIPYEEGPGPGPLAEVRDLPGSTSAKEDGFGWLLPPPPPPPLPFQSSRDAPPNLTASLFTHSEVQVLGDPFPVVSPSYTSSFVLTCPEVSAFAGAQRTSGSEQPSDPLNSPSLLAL
Casp3 counter: inhibits human caspase-3 in UBC13 counter-screen. shares compounds with UBC13 inh. Recombinant caspase-3, Caspase-Glo 3/7 luminescence, 60 min. inhibition, % at 20 µM. actives 4% (n = 1,400). AID 488856;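 active means mean inhibition across replicates above about 26%, limit read from the data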;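 further: plate controls were DMSO with caspase-3 for no effect and DMSO wells lacking enzyme for full effect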
UBC13 conf: human UBC13 polyubiquitin inhibition, confirmed; shares compounds with UBC13 inh; inhibition, % at 10 µM; AID 488859; UBC13 polyubiquitination, TR-FRET, biochemical; actives 68% (n = 1,400); in the data active means inhibition above about 45%; inconclusive means no clear call, values can overlap the other calls
Starred values were filed as active, the others as inactive; ? = inconclusive; . = no result shown. Hits are enriched below; roughly 4.3% of the tested compounds scored in any of these assays.

SMILES	GRIN3A LBD mod	CR mimetic SO	UBC13 inh	NALP1 yeast inh	dFosB act	Casp3 counter	UBC13 conf
O=C(CN1C(=O)CCSc2ccc(S(=O)(=O)N3CCCC3)cc21)Nc1ccccc1Cl	-3.8	80.8	-8.7	-17.4	-5.1	.	.
COc1ccc(NC(=S)Nc2ccc3nc(C)c(C)nc3c2)cc1	-4.9	101.0	-14.6	-9.4	-9.0	.	.
NC(=O)c1nsc(C(=O)N(c2ccc(Cl)cc2)C(C(=O)NCC2CCCO2)c2cccs2)c1N (configuration not stated)	-0.9	88.0	45.5*	5.4	-21.0	2.6	49.5*
c1cc(CCCc2ccncc2)ccn1	-1.6	97.0	3.7	.	-0.4	.	.
Nc1nc(N)nc(-c2cc(C(F)(F)F)ccc2Cl)n1	-1.3	106.5	50.9*	.	-3.8	0.1	-0.7
Cc1cccc(N(C(=O)c2snc(C(N)=O)c2N)C(C(=O)NC2CCCC2)c2ccco2)c1 (configuration not stated)	-2.5	.	79.1*	27.7	6.6	2.9	75.5*
COc1ccc(OCC(=O)NNC(=S)NC(=O)C2CC2)cc1	0.4	86.1	78.9*	-2.9	-4.2	-2.5	100.8*
CC1=CC(C)(C)n2c(O)c(N=NC(N)=S)c3cccc1c32	-12.5	110.7	75.9*	7.6	-6.3	-0.7	93.6*
COc1ccccc1C(=O)N=c1sc2c(C)ccc(OC)c2n1C	0.6	91.7	47.5*	19.6	-4.8	72.8*	?
O=C(CNC(=O)c1ccccc1F)NCc1cccnc1	-0.3	106.8	-7.5	-5.7	-5.3	.	.
COc1ccccc1C(=O)Nc1ccc2c(c1)OCCO2	-1.0	95.3	-4.8	20.4	-3.1	.	.
CN(CC(=O)NNC(=O)Cc1ccccc1F)S(=O)(=O)c1ccc(Cl)cc1	1.1	100.8	-3.9	.	-1.7	.	.
O=C1c2cccc3cccc(c23)N1Cc1ccc(F)cc1	0.4	80.9	83.0*	12.3	-3.4	3.4	95.9*
O=C(NC(=S)Nc1ccccc1Br)C1CCC1	-2.3	83.7	12.0	9.8	-0.7	.	.
CCc1nnc2c3cnn(-c4ccccc4)c3ncn12	3.6	96.5	9.3	29.4	-5.6	.	.
CCCC[C@@H](CN[C@H](C)CNC)NCC1CCC(C(C)(C)C)CC1 (some centres not stated)	2.3	117.6	61.4*	-3.6	.	-2.5	14.2
Cc1cc(C)cc(OCC(=O)NNC(=S)NC(=O)C2CC2)c1	1.5	112.8	83.4*	2.0	-9.3	3.6	104.0*
O=C1c2cccc3cccc(c23)C(=O)N1Cc1cccnc1	-0.1	112.3	65.1*	-8.2	11.6	-0.1	82.9*
O=C1c2cccc3cccc(c23)N1Cc1cccc(F)c1	1.6	113.5	76.4*	24.3	-12.5	-1.7	90.2*
Cn1c(CO)cnc1S(=O)(=O)Cc1c(Cl)cccc1Cl	-0.3	87.6	5.7	-3.8	1.1	.	.
COc1cc(CCC(=O)NNC(=O)c2cccc(Cl)c2)cc(OC)c1OC	-0.2	90.0	4.7	9.8	-9.1	.	.
Cc1cccc(C(=O)Nc2ccc3ccccc3c2)c1	8.7	93.1	-5.4	20.3	-4.8	.	.
CCOC(=O)N1CCC(NC(=O)c2cc(C)c3c(C)nn(-c4ccccc4)c3n2)CC1	-0.2	101.0	45.0*	7.9	-5.4	-3.3	22.7
Cc1ccccc1OCC(=O)NC(=S)Nc1ccc(Br)c(C)n1	-3.5	96.8	15.4	7.3	2.2	.	.
CN(C(=O)COc1ncnc2sccc12)c1ccccc1	1.4	108.4	5.1	11.5	4.1	.	.
SMILES	GRIN3A LBD mod	CR mimetic SO	UBC13 inh	NALP1 yeast inh	dFosB act	Casp3 counter	UBC13 conf
NC(=S)N=Nc1c(O)[nH]c2cc(F)c(F)cc12	-4.2	93.1	82.0*	-3.5	5.8	-1.0	98.8*
CC(C)(C)C(=O)Nc1nc2ccc(S(C)(=O)=O)cc2s1	-1.1	109.4	1.0	26.4	-2.8	.	.
Cc1cc(NC(=O)NC(=O)c2ccccc2F)no1	-0.5	97.2	-3.7	18.7	6.7	.	.
CCOC(=O)C1=C(c2ccccc2)O/C(=C(\C(=O)OC)C(F)(F)F)S1	1.0	96.0	51.1*	33.3	-1.0	0.9	44.1
COc1ccc(/C=C(\C#N)c2nc3ccccc3[nH]2)cc1O	7.5	.	-24.1	1.2	8.4	.	.
COc1cc2c3c(c1)c(N=NC(N)=S)c(O)n3C(C)(C)C=C2C	-7.2	86.2	80.3*	-4.5	-4.2	2.8	84.1*
O=S(=O)(c1ccccc1)c1cnn2c(C(F)(F)F)cc(-c3ccccc3)nc12	-2.3	94.3	12.0	6.1	-8.9	.	.
COc1ccc(OC)c(/C=C/C(=O)OCC(=O)c2c(N)n(C)c(=O)n(C)c2=O)c1	2.7	91.6	45.8*	-0.2	-12.5	-4.3	43.1
Cc1ccccc1NC(=O)NCCc1ccc(Cl)cc1	-0.4	94.1	3.3	-9.7	-3.8	.	.
Cc1cccc(N(C(=O)c2snc(C(N)=O)c2N)C(C(=O)NCC2CCCO2)c2cccs2)c1 (configuration not stated)	-0.8	88.3	62.1*	-6.7	-11.7	1.2	71.1*
CC1=C(C)CC(C(=O)NCCc2ccc(F)cc2)C(C(=O)O)C1 (configuration not stated)	2.4	90.9	-2.2	4.6	-0.9	.	.
Cc1ccc(NC(=O)c2ccc(NCCN)c([N+](=O)[O-])c2)cc1Cl	-2.3	103.7	67.3*	22.9	39.0*	-2.0	82.9*
Cc1ccc(NC(=O)CN(C)C(=O)c2ccc3[nH]c4c(c3c2)CC(C)CC4)cc1 (configuration not stated)	4.4	87.1	66.2*	.	-4.4	-1.9	47.8*
CC(=O)Nc1cc(NC(C)=O)cc(C(=O)OCC(=O)Nc2ccc(S(=O)(=O)NC3=NCCCCC3)cc2)c1	0.7	105.3	5.2	9.1	-15.4	.	.
Cc1ccc(-c2csc(N3CCN(c4cc5c(cc4Cl)nc(C(C)N)n5CCCO)CC3)n2)cc1 (configuration not stated)	-3.3	102.9	6.7	13.3	3.1	.	.
Cc1ccc(-c2csc(N3CCN(c4cc5c(cc4Cl)nc(C)n5CCN4CCCCC4)CC3)n2)cc1	-5.7	89.3	46.0*	7.7	-2.7	0.2	37.5
C#CCOCCOCCOCCNc1nc(N2CCN(C(=O)CCCCCCCCCCNC(=O)[C@H](CCCCN)n3cc(CCO)nn3)CC2)nc(N2CCN(C(=O)CCCCCCCCCCNC(=O)[C@H](CCCCN)n3cc(CCCC(=O)O)nn3)CC2)n1	-0.6	101.4	117.0*	.	-74.0	1.7	111.0*

Screens as filed in PubChem BioAssay.
